Drawing on PubChem BioAssay AID2716 (Broad Institute, 2010), this text covers growth rescue for 89 compounds.

Screen size: about 320,000 compounds; about 3,300 (1%) were called active.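 Rule for the calls: active = every valid replicate shows activation above 250% relative to neutral control wells; inactive = the rest, any valid replicate at or below 250%.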 The full list was thinned out, with actives kept by preference.

The assay is described as follows: restored growth of temperature-sensitive Mot1-301 yeast – S. cerevisiae, ATP luminescence, 38.5C, SUMOylation pathway inhibitor project, primary screen (AID 2716).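 Note: OY570 slx delta 5 strain wells were the positive control but not used for scaling.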 As to conditions: S. cerevisiae Mot1-301 growth rescue, at 18.8 µM, stronger effect = higher value, percent above DMSO median, 100 means doubled.
Regarding `COC(=O)c1cc(NC2c3ccccc3C(=O)N2c2ccc(Cl)cn2)cc(C(=O)OC)c1` (centres undefined), the growth rescue was -1.41% (inactive).
With `CCOC(=O)C1(Cc2cccc(OC)c2)CCCN(S(=O)(=O)c2cccnc2)C1` (centres undefined) the figure was 568% (active); with `COc1ccc(S(=O)(=O)N2CCCCCC2)cc1NC(=O)Cc1ccc(OC)c(OC)c1`, -10.8% (inactive); with `Cn1c(C(=O)NCCc2ccsc2)cc2c(=O)n(C)c3ccccc3c21`, 385% (active).
On to `O=C(CSCc1ccc(Cl)cc1)N1CCN(Cc2ccc3c(c2)OCO3)CC1`, for which the growth rescue was 194% (inactive).
As to `CCC(=C/c1sc2ccc3ccccc3c2[n+]1C)/C=C1\Sc2ccc3ccccc3c2N1C`, the growth rescue is 6.07% (inactive).
As for `O=C(NCCN1CCOCC1)c1cccc(S(=O)(=O)Nc2ccc(F)cc2)c1`, the figure is 18.1% (inactive); as for `COC(=O)c1ccc(COc2cc([N+](=O)[O-])cc3cccnc23)cc1`, -14.7% (inactive); as for `Cc1cc(C)cc(C(=O)NC(CC(N)=O)c2ccc(N3CCC(N4CCCCC4)CC3)c([N+](=O)[O-])c2)c1` (centres undefined), 855% (active).
As for `COc1ccc(C(=O)NCC2CCCN2S(=O)(=O)c2cccs2)cc1OC` (centres undefined), the figure is 134% (inactive).
With `COc1ccc(CCNC(=O)/C(C#N)=C2\N=C(NC(=O)c3cccs3)c3ccccc32)cc1` the figure was -22.6% (inactive); with `COc1ccc(-c2cn(-c3ccc(C)cc3)c(=O)n2CC(=O)Nc2ccc(OC)c(OC)c2)cc1`, 737% (active); with `COc1ccc(Cc2nnc(SCC(=O)Nc3ccc(C)c(Cl)c3)[nH]c2=O)cc1`, 60.7% (inactive).
Take `CC(C)CCNC(=O)Cn1c(=O)oc2cc(S(=O)(=O)N3CC(C)CC(C)C3)ccc21` (centres undefined): the growth rescue is 608% (active).
On to `NC1=C([N+](=O)[O-])C(c2ccccc2)C2=C(CCCC2=O)O1` (centres undefined), for which the growth rescue was -9.51% (inactive).
With `CC(=O)c1ccc(N2CCN(C(=O)c3ccc4nc[nH]c4c3)CC2)cc1` the figure was 10.1% (inactive); with `O=C(Nn1cnnc1)c1cc(Cl)ccc1Cl`, 4.55% (inactive); with `COc1cccc(CN(C)CC2CCCN(CCc3ccc(Cl)cc3)C2)c1OC` (centres undefined), 535% (active).
As for `CCCc1[nH]nc2c1C(C1CC=CCC1)C(C#N)=C(N)O2` (centres undefined), the figure is 4.92% (inactive).
`N#CCc1ccc(OC(=O)c2cccnc2)cc1`: the growth rescue is 9.1% (inactive).
With `COc1ccc(N2C(=O)C(CC(=O)Nc3ccc(F)cc3)N(CCc3cccs3)C2=O)cc1` (centres undefined) the figure was 700% (active); with `COCc1c(C(=O)N/N=C\c2cccnc2)nnn1-c1nonc1N`, 0.433% (inactive).
With `CCc1nn(-c2cc(Oc3cccc4ccccc34)nc(-c3ccccc3)n2)c(N)c1C#N` the figure was 20.3% (inactive); with `O=C(COc1ccc([N+](=O)[O-])cc1Cl)Nn1cnnc1`, 88.2% (inactive); with `O=C(COC(=O)c1ccccc1C(=O)c1ccccc1)c1ccco1`, 524% (active).
As for `CCc1cc(=O)oc2cc(C)cc(OC(C)C(=O)O)c12` (centres undefined), the figure is -0.434% (inactive); as for `Cc1ccc(CSCC(=O)N(C)CC(=O)Nc2cccc(F)c2)cc1`, -8.64% (inactive); as for `Cc1ccc(N(C(=O)c2ccc(CN3CCOCC3)o2)C(C(=O)NCCC(C)C)c2cccs2)c(C)c1` (centres undefined), -1.16% (inactive).
Regarding `COC(=O)c1ccc(OC(=O)c2nn(C)cc2Cl)c(OC)c1`, the growth rescue was -16.8% (inactive).
As for `Cc1nn(Cc2ccc(F)cc2)c(C)c1NC(=O)c1noc2c1CCc1ccccc1-2`, the figure is -2.02% (inactive); as for `COc1ccc(/C=C(/CC(=O)Nc2ccc(C)cc2)c2nc3ccccc3s2)cc1`, 7.28% (inactive); as for `CCOc1ccc(N(CC(=O)NCCOc2ccccc2OC)S(=O)(=O)c2ccccc2)cc1`, 0.484% (inactive).
Regarding `Cc1cc(C)c2c(Cn3ccnc3)cc(=O)oc2c1`, the growth rescue was 620% (active).
For the compound `Nc1c(N(CCCO)C(=O)C2CCCC2)c(=O)[nH]c(=O)n1Cc1ccccc1`, the growth rescue is 103% (inactive).
Consider `O=C(CN1CCCCC1)N1c2ccccc2Sc2ccc(C(F)(F)F)cc21`, for which the growth rescue is 1.37% (inactive).
With `O=C(NCCc1ccco1)c1ccc(OCc2cn3ccccc3n2)cc1` the figure was -7.98% (inactive); with `CCOc1ncccc1C(=O)Nc1ccc2c(c1)OCCO2`, 6.77% (inactive); with `CCOC(=O)c1cc(C(=O)Nc2ccc(S(=O)(=O)Nc3ccc(OC)cc3)cc2)nn1C`, 1.95% (inactive).
With `O=C(Nc1nccs1)C1CCN(S(=O)(=O)c2ccc(Cl)c(C(F)(F)F)c2)CC1` the figure was 639% (active).
With `COc1ccccc1CCNC(=O)C(=O)NCCC1CCCCN1S(=O)(=O)c1cccs1` (centres undefined) the figure was -12.1% (inactive); with `CCOC(=O)[C@@H]1[C@H]2COc3ccc(Br)cc3[C@H]2N2C(=O)N(c3ccc(C)cc3)C(=O)[C@@]12C`, 5.35% (inactive).
For `CN(C)/C(CN1CCCCC1)=C1\N=C(c2ccccc2)OC1=O`, the growth rescue is 1740% (active).
For `O=C(Nc1ccccn1)C1CCN(S(=O)(=O)c2ccccc2)CC1`, the growth rescue is -0.505% (inactive).
With `Cc1ccc(NC(=O)CCC(=O)N/N=C/c2ccco2)c(C)c1` the figure was -4.26% (inactive).
In the case of `Cc1ccccc1CN1CCNC(=O)C1CC(=O)NCCC1=CCCCC1` (centres undefined), the growth rescue was -4.34% (inactive).
On to `COc1cccc(CNCc2ccc3c(c2)OCO3)c1`, for which the growth rescue is -12.1% (inactive).
With `Cc1nn(Cc2ccccc2)c(C)c1NS(=O)(=O)c1ccccc1` the figure was 0.754% (inactive); with `CC(C)c1cc(C(=O)N/N=C/C(Br)=C/c2ccccc2)n[nH]1`, 457% (active).
As for `O=c1c2c(-c3ccccc3)ccnc2[nH]n1-c1ccccc1`, the growth rescue is -10.9% (inactive).
For the compound `COc1ccc(S(=O)(=O)N2CCOC2CNC(=O)C(=O)NCc2ccncc2)cc1C` (centres undefined), the growth rescue was 392% (active).
With `CCS(=O)(=O)N1CCCC(C(=O)NCCCN(C)Cc2ccccc2)C1` (centres undefined) the figure was 2.83% (inactive); with `O=C(Nc1nn(Cc2ccccc2F)cc1Br)c1cccs1`, 13% (inactive).
With `Cc1ccc2[nH]c(=O)c(CC(=O)O)c(-c3ccccc3)c2c1` the figure was -1.66% (inactive).
As for `CCCc1cc(=O)oc2c(C)c(OCC(=O)N3CCC(C(=O)O)CC3)ccc12`, the figure is 10.4% (inactive); as for `CC(C)n1c(O)c(N=Nc2ccccn2)c2ccccc21`, 421% (active); as for `Cc1cc(C)c(S(=O)(=O)NCC2CCC(C(=O)NCc3ccc4c(c3)OCO4)CC2)c(C)c1` (centres undefined), 33.6% (inactive).
For `CCC(C)NC(=O)c1cc(Cl)ccc1OC` (centres undefined), the growth rescue is 1740% (inactive).
With `CC(=O)c1ccc(S(=O)(=O)N2CCC(Oc3ccc(-n4cnnn4)cc3)CC2)cc1` the figure was -5.14% (inactive); with `COc1cc(Cl)c(C)cc1NC(=O)CSc1nnc(CN2CCCC2)o1`, 50.1% (inactive); with `C/[N+]([O-])=C\c1ccc([N+](=O)[O-])o1`, 330% (active).
With `CCOc1ccc(Oc2nc(C)cc(OC)n2)nn1` the figure was -10.1% (inactive); with `Cn1c(C(=O)NCCCN2CCN(c3cccc(Cl)c3)CC2)cc2c(=O)n(C)c3ccccc3c21`, -12.4% (inactive).
With `COc1ccc(C(=O)N/N=C2\CCS(=O)(=O)c3ccc(F)cc32)cc1OC` the figure was -16.6% (inactive); with `CCCCCCCCCCCCN1[C@@H](CC(C)=O)c2cc(F)cc(F)c2S1(=O)=O`, -17.6% (inactive).
With `CCc1cc(C(=O)Nc2nnc(C3CC3)s2)sc1C`, the growth rescue was -5.84% (inactive).
As for `O=C(CN1C(=O)NC2(CCCC2)C1=O)Nc1ccc(F)c(F)c1F`, the figure is -3.83% (inactive).
With `CCN(C(=O)COC(=O)Cc1c(F)cccc1Cl)c1c(N)n(Cc2ccccc2)c(=O)[nH]c1=O` the figure was -1.24% (inactive); with `COCCn1c(CN2CCC(Cc3ccccc3)CC2)nc2c1c(=O)n(C)c(=O)n2C`, -13.7% (inactive).
As for `CC(CCc1ccccc1)NC(=O)COC(=O)c1ccc(F)cc1` (centres undefined), the figure is 11.7% (inactive); as for `CCCN=C1NC(=O)C(CC(=O)NCCc2ccc(OC)c(OC)c2)S1` (centres undefined), 536% (active); as for `CCN1CCN(c2sc(S(C)(=O)=O)nc2S(=O)(=O)c2ccc(Cl)cc2)CC1`, 2.93% (inactive).
Consider `COc1ccc(C)cc1N(C(=O)Cn1nnc(-c2ccc(C)o2)n1)C(C(=O)NC1CCCC1)c1ccncc1` (centres undefined), for which the growth rescue was -11.2% (inactive).
With `Cc1c(Br)cc(C(=O)N2CCCCCC2)c(C)c1C` the figure was 15.2% (inactive); with `Cc1ccc(NC(=O)CCNC(=O)c2ccc([N+](=O)[O-])cc2)cc1S(=O)(=O)N1CCOCC1`, -3.52% (inactive).
As for `COc1ccc(N(C)S(=O)(=O)c2cccc3nsnc23)cc1`, the figure is -12.6% (inactive).
As for `COc1cc(NC(=O)C2=CC(c3ccco3)=NS(=O)(=O)N2C)cc(OC)c1OC`, the figure is 446% (active); as for `O=c1c2ccccc2nnn1CSc1nnnn1-c1ccccc1`, 0.362% (inactive).
`Cc1ccc(CNC(=O)COC(=O)C2CCC2)cc1`: the growth rescue was -6.16% (inactive).
`CC(=O)Oc1ccccc1C1=NN(C(C)=O)C(c2ccccc2)C1` (centres undefined): the growth rescue was -0.218% (inactive).
As for `COc1cccc(-n2c(SCC(=O)NC3CCCCC3)nc3n[nH]c(C)c3c2=N)c1`, the figure is 1070% (active); as for `Cc1cc(C)cc(C(=O)NC2C(=O)N3C(C(=O)O)=C(CSc4nnc(C)s4)CSC23)c1` (centres undefined), -7.63% (inactive).
As for `O=C(c1cccnc1)N1CCN(S(=O)(=O)c2cccs2)CC1`, the figure is -2.05% (inactive); as for `CCOc1ccc(C(=O)Nc2cccc(SC)c2)cc1`, -2.04% (inactive); as for `CCCCN(C1CCS(=O)(=O)C1)S(=O)(=O)c1ccc(C(C)C)cc1` (centres undefined), 1.38% (inactive).
`Cc1ccc2nc(NC(=O)CSc3nc(=O)n(CCCN(C)C)c4c3CCC4)sc2c1`: the growth rescue was -6.26% (inactive).
With `Cn1c(NC(=O)c2ccccc2)nc2ccccc21` the figure was 4% (inactive); with `COc1ccccc1CSc1ncc(-c2ccc([N+](=O)[O-])cc2)[nH]1`, 1260% (active).
As for `COc1ccc(CNS(=O)(=O)c2ccc(NC(=O)N3CCCCC3)cc2)cc1`, the figure is 1.4% (inactive); as for `CC1CN(C(=S)Nc2ccc(S(N)(=O)=O)cc2)CC(C)O1` (centres undefined), -5.04% (inactive).
